This passage reports growth results from PubChem BioAssay (NCI).

The panel holds about 83,000 compounds, 20% with a hit somewhere; the sample as a whole holds those more often.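 Single-dose data. Exposure time 48 hours. Values below 10 considered active.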 Calls of active or inactive are those of the source.

In this experiment the test system is A498 renal. Kind of experiment: NCI-60 one-dose screen, 48 h (100 = growth as untreated, 0 = no growth, -100 = all killed). The following applies: 10 µM unless noted.
Regarding `CC(=O)OC[C@]12CC[C@@H]([C@@H](C)c3nnc(-c4ccncc4)o3)[C@@H]1[C@H]1CC[C@@H]3[C@@]4(C)CC[C@H](OC(C)=O)C(C)(C)[C@@H]4CC[C@@]3(C)[C@]1(C)CC2`, the growth was 97.4% (inactive).
As for `CCN(CC)c1ccc(/C=N/NC(=O)Cc2ccc(Nc3ccnc(C(F)(F)F)c3)cc2)c(O)c1`, the growth was 22% (inactive).
For `Cc1cc2c(cc1C)N(C(=O)CCl)CC(=O)N2`, the growth is 82.9% (inactive).
`C#CC#CC#CC#CC#CC#CC#CC#CC[C@@H]1OC[C@@H](COC(=O)O[C@@H](C(=O)O[C@H]2C[C@@]3(O)[C@@H](OC(=O)c4ccccc4)[C@@H]4[C@]5(OC(C)=O)CO[C@@H]5C[C@H](O)[C@@]4(C)C(=O)[C@H](OC(C)=O)C(=C2C)C3(C)C)[C@@H](NC(=O)c2ccccc2)c2ccccc2)O1`: the growth was 52.9% (inactive).
Next, `CCN1C(=O)N(CC)C2C1NN=c1s/c(=C\c3cnc(C)n3C)c(=O)n12` (stereo not given): -9.65% (active); `C/C=C(\C)C(=O)N[C@H]1C(O)C[C@]2(C)C3CC[C@@]4(C)C(CC[C@@H]4C(C)N(C)C)C3CCC2C1O` (stereo not given in full): 92.9% (inactive); `C#Cc1cccc(Nc2nc(C)nc3cc(NC(=O)CCl)ccc23)c1`: 48.2% (inactive).
Next, `CSc1nn2c(-c3ccc4ccccc4c3)ccnc2c1C#N`: 21.9% (inactive); `CCN(CC)CCCOc1ccc2ncnc(Nc3ccc(Oc4cccc(C(F)(F)F)c4)c(Cl)c3)c2c1`: 21.3% (inactive).
The same measure for `O=C1/C(=C\c2ccccn2)c2ccccc2N1c1c(Cl)cccc1Cl`: 21.3% (inactive).
